# Laboratory results: PubChem BioAssay (EPA / NIEHS)
# Calls of active or inactive are those of the source. The calls were made as follows: active = hit-call score of the fitted dose curve at least 0.9, where 1 is the maximum; inactive = score below 0.9.
# What was measured:
# [1] = APR_HepG2_NuclearSize_72hr: Apredica 72-hour HepG2 Assay for Nuclear Size (AID 2282925); details: high-content imaging, actives raise or lower the signal
# Summary of the method: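 HepG2 cells were exposed to compounds at ten concentrations from 0.39 to 200 uM (duplicate, 0.5% DMSO final) for 72 hr. After fixation in 3.7% formaldehyde, nuclei were stained with Hoechst 33342 (2 ug/mL) and imaged at 20x.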
# [2] = ATG_CRE_CIS: Attagene CIS-FACTORIAL HepG2 Assay for human cAMP Responsive Element (CRE) binding protein 3 (AID 2282926); details: HepG2 CRE cis-reporter, Attagene multiplexed mRNA; actives raise or lower the signal
# Summary of the method: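 Transfected HepG2 were treated for 24 hours, then RNA was extracted and reporter cDNA amplified with sequence-specific primers. Labelled fragments were separated by capillary electrophoresis, and the CRE signal was fitted bidirectionally with DMSO as baseline.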
# [3] = biological target: CCAAT/enhancer-binding protein beta (Homo sapiens) (UniProt P17676); assay: ATG_C_EBP_CIS: Attagene CIS-FACTORIAL HepG2 Assay for human CCAAT/Enhancer Binding Protein (C/EBP) beta (AID 2282927); details: HepG2 Attagene cis-factorial transcription factor reporter; actives raise or lower the signal
# Chain of CCAAT/enhancer-binding protein beta (Homo sapiens) (P17676 whole entry, looked up): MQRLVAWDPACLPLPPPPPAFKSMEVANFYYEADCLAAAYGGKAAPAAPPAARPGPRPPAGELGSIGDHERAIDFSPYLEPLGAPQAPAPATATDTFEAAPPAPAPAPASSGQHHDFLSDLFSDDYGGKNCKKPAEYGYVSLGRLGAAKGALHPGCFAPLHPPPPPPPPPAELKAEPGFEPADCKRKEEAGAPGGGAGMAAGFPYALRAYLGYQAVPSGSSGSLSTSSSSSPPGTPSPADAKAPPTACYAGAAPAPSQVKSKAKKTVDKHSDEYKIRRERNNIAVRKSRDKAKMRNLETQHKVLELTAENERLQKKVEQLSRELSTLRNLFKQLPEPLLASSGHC
# Summary of the method: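 Following a 24 h incubation with test chemical, transfected HepG2 cells yielded RNA whose reporter transcripts were quantified by RT-PCR and fluorescent capillary electrophoresis, with DMSO serving as baseline for bidirectional fitting.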
# [4] = ATG_CMV_CIS: Attagene CIS-FACTORIAL HepG2 Assay for human CMV (Internal Marker) (AID 2282928); details: HepG2 CMV promoter reporter, transcription factor profiling; actives raise or lower the signal;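 also: endpoint acts as a background internal control marker rather than a target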
# Summary of the method: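 CMV internal-marker background readout in transiently transfected HepG2 cells bearing cis-regulated reporter units. Reporter mRNA is measured 24 h after dosing by RT-PCR and capillary electrophoresis, with bidirectional fitting against DMSO.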
# [5] = ATG_DR4_LXR_CIS: Attagene CIS-FACTORIAL HepG2 Assay for human Liver X Receptor (LXR), DR4 submotif (AID 2282929); details: HepG2 Attagene DR4 cis-reporter, mRNA transcription; actives raise or lower the signal
# Summary of the method: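 Cells were transfected with multiple reporter transcription units, exposed to chemicals for 24 hours, then lysed for RNA. Reporter mRNA induction was measured by RT-PCR with capillary electrophoresis detection and fitted in both directions relative to DMSO.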
# [6] = ATG_AP_1_CIS: Attagene CIS-FACTORIAL HepG2 Assay for human Activator Protein 1 (AP-1) (AID 2282931); details: HepG2 Attagene cis-factorial AP-1 reporter mRNA; actives raise or lower the signal
# Summary of the method: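 Endogenous transcription-factor activity in human HepG2 liver cells is read through a cis-promoter reporter transcript, sampled 24 h after dosing. Detection uses RT-PCR with capillary electrophoresis; values come from bidirectional fitting relative to DMSO.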
# [7] = ATG_AP_2_CIS: Attagene CIS-FACTORIAL HepG2 Assay for human Activator Protein 2 (AP-2) (AID 2282932); details: HepG2 AP-2 cis-reporter, Attagene transcription factor profiling; actives raise or lower the signal
# Summary of the method: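 HepG2 cells were transiently transfected with multiple cis-promoter reporter transcription units and dosed for 24 h. Reporter mRNA was measured by RT-PCR with capillary electrophoresis fluorescence; bidirectional fits relative to DMSO baseline.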
# [8] = ATG_BRE_CIS: Attagene CIS-FACTORIAL HepG2 Assay for human Bone Morphogenetic Protein (BMP) Response Element (BRE) (AID 2282933); details: HepG2 BMP response element reporter, Attagene transcription factor profiling; actives raise or lower the signal
# Summary of the method: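 A HepG2 multiplex reporter system measured inducible reporter mRNA 24 h post-dosing. Detection: RT-PCR, 6-FAM primer extension, HpaI digestion, capillary electrophoresis. Activity fitted bidirectionally relative to DMSO.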
# [9] = biological target: Retinoic acid receptor alpha (Homo sapiens) (UniProt P10276); assay: ATG_DR5_RAR_CIS: Attagene CIS-FACTORIAL HepG2 Assay for human Retinoic Acid Receptor Alpha (RARE), DR5 submotif (AID 2282934); details: HepG2 Attagene cis-factorial RARE DR5 reporter, mRNA; actives raise or lower the signal
# Chain of Retinoic acid receptor alpha (Homo sapiens) (P10276 whole entry, looked up): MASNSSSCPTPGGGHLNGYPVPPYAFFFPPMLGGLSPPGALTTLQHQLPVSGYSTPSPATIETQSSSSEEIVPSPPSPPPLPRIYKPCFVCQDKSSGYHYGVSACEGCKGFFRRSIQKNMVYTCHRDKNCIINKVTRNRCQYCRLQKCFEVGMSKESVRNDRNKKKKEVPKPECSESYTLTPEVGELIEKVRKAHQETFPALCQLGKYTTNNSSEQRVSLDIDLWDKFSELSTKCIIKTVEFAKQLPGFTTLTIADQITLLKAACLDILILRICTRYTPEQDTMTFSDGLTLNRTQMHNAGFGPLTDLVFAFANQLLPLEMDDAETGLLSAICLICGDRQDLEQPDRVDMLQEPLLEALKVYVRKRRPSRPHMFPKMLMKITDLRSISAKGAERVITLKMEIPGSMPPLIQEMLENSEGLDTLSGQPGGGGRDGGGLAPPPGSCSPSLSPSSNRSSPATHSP
# Summary of the method: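 Endpoint fitted in both directions relative to DMSO as negative control. It reflects DR5 cis-element reporter mRNA induction in transiently transfected HepG2 cells, measured 24 h after dosing through RT-PCR and fluorescent capillary electrophoresis.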
# [10] = biological target: Transcription factor E2F1 (Homo sapiens) (UniProt Q01094); assay: ATG_E2F_CIS: Attagene CIS-FACTORIAL HepG2 Assay for human E2F Transcription Factor 1 (AID 2282935); details: HepG2 Attagene cis-reporter, E2F reporter RNA transcripts; actives raise or lower the signal
# Chain of Transcription factor E2F1 (Homo sapiens) (Q01094 whole entry, looked up): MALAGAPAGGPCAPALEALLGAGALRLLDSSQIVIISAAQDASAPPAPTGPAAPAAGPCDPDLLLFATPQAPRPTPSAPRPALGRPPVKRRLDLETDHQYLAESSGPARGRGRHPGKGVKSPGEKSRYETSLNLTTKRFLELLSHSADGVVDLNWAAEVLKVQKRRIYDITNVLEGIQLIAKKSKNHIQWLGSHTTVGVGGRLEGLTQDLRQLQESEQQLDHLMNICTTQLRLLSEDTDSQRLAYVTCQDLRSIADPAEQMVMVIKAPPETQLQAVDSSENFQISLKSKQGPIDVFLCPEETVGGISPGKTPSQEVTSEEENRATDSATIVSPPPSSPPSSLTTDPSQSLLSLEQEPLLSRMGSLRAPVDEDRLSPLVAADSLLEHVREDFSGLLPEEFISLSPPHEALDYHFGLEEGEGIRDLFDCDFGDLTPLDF
# Summary of the method: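 HepG2 cells transiently transfected with multiplexed cis-element reporter units, dosed for 24 h. Reporter mRNA measured by RT-PCR, 6-FAM primer-extension labeling, HpaI digestion and capillary electrophoresis; bidirectional fit versus DMSO baseline.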
# [11] = ATG_E_Box_CIS: Attagene CIS-FACTORIAL HepG2 Assay for human Enhancer Box (E-box) (AID 2282936); details: HepG2 E-box cis-reporter transcription, actives raise or lower the signal
# Summary of the method: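 HepG2 cells transiently transfected with multiplexed cis-element reporter units sensing endogenous transcription factor activity; 24 h compound exposure. Reporter mRNA measured by RT-PCR, 6-FAM primer extension, HpaI digestion and capillary electrophoresis; bidirectional fit versus DMSO.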
# [12] = ATG_M_61_CIS: Attagene CIS-FACTORIAL HepG2 Assay for M61 Transcription Factor (Internal Marker) (AID 2282937); details: HepG2 Attagene CIS-FACTORIAL M61 internal marker reporter; actives raise or lower the signal
# Summary of the method: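 Cells were transfected with reporter units under cis-regulatory promoters, treated with chemicals for 24 h, then lysed for RNA. Reporter transcripts were quantified by RT-PCR and capillary electrophoresis, and activity was fitted bidirectionally against DMSO.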
# [13] = ATG_EGR_CIS: Attagene CIS-FACTORIAL HepG2 Assay for human Early Growth Response 1 (EGR1) (AID 2282938); details: HepG2 Attagene CIS-FACTORIAL EGR reporter mRNA; actives raise or lower the signal
# Summary of the method: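 Endogenous TF activity in HepG2 liver cells was gauged through cis-promoter reporter constructs transiently transfected. After 24 h dosing, reporter mRNA was quantified by RT-PCR and capillary electrophoresis, and curves fitted in both directions versus DMSO.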
# [14] = ATG_M_19_CIS: Attagene CIS-FACTORIAL HepG2 Assay for M19 Transcription Factor (Internal Marker) (AID 2282939); details: HepG2 Attagene CIS-FACTORIAL M19 internal marker reporter; actives raise or lower the signal
# Summary of the method: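 Chemical-treated HepG2 (24 h) with MRTU constructs; reporter transcripts detected by fluorescent RT-PCR fragment analysis on capillary electrophoresis. Internal background marker, DMSO as baseline.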
# [15] = ATG_ERE_CIS: Attagene CIS-FACTORIAL HepG2 Assay for Estrogen Response Element (ERE) (AID 2282940); details: HepG2 ERE cis-reporter, Attagene RNA transcript; actives raise or lower the signal
# Summary of the method: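 Human liver cells (HepG2) bearing transiently transfected, promoter-regulated reporter units were exposed 24 h. Reporter mRNA induction was detected by capillary electrophoresis of labelled RT-PCR products and fitted bidirectionally to DMSO.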
# [16] = biological target: Hepatocyte nuclear factor 3-beta (Homo sapiens) (UniProt Q9Y261); assay: ATG_FoxA2_CIS: Attagene CIS-FACTORIAL HepG2 Assay for human Forkhead box A2 (FOXA2) (AID 2282942); details: HepG2 cis-reporter transcription factor activity, 24 h; actives raise or lower the signal
# Chain of Hepatocyte nuclear factor 3-beta (Homo sapiens) (Q9Y261 whole entry, looked up): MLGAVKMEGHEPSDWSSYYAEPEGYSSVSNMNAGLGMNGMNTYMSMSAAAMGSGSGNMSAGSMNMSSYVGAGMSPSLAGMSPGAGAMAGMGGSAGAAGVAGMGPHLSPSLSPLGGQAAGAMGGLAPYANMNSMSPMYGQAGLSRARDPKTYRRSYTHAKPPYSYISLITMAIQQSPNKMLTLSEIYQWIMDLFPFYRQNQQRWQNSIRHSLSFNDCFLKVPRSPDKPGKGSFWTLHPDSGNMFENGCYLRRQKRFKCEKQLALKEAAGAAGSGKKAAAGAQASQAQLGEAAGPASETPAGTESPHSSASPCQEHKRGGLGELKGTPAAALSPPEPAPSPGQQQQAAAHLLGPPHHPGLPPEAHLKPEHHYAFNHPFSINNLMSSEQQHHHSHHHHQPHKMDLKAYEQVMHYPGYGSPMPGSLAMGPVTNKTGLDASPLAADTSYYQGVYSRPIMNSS
# Summary of the method: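 Endogenous transcription factor activity was read in HepG2 cells carrying transiently transfected cis-promoter reporter units. After 24 h dosing, reporter mRNA was quantified by RT-PCR and capillary electrophoresis, and values fitted bidirectionally versus DMSO.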
# [17] = ATG_FoxO_CIS: Attagene CIS-FACTORIAL HepG2 Assay for human Forkhead box O (FoxO) (AID 2282943); details: HepG2 Attagene cis-reporter, FoxO element, mRNA; actives raise or lower the signal
# Summary of the method: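 Values reflect reporter mRNA induction or loss in HepG2 cells 24 h post-dosing, fitted bidirectionally with DMSO as negative control and baseline. Detection used RT-PCR and fluorescence capillary electrophoresis.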
# [18] = ATG_GATA_CIS: Attagene CIS-FACTORIAL HepG2 Assay for human GATA Binding Protein (AID 2282944); details: HepG2 GATA cis-element reporter, Attagene multiplex mRNA; actives raise or lower the signal
# Summary of the method: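 Transfected cis-reporter HepG2 cells were treated with chemicals for 24 hours. Total RNA was then converted to cDNA, amplified with reporter-specific primers and analysed by fluorescent capillary electrophoresis, using DMSO-treated wells as baseline.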
# [19] = biological target: Aryl hydrocarbon receptor (Homo sapiens) (UniProt P35869); assay: ATG_Ahr_CIS: Attagene CIS-FACTORIAL HepG2 Assay for human Aryl Hydrocarbon Receptor (Ahr) (AID 2282930); details: HepG2 AhR cis-factorial reporter transcription; actives raise or lower the signal
# Chain of Aryl hydrocarbon receptor (Homo sapiens) (P35869 whole entry, looked up): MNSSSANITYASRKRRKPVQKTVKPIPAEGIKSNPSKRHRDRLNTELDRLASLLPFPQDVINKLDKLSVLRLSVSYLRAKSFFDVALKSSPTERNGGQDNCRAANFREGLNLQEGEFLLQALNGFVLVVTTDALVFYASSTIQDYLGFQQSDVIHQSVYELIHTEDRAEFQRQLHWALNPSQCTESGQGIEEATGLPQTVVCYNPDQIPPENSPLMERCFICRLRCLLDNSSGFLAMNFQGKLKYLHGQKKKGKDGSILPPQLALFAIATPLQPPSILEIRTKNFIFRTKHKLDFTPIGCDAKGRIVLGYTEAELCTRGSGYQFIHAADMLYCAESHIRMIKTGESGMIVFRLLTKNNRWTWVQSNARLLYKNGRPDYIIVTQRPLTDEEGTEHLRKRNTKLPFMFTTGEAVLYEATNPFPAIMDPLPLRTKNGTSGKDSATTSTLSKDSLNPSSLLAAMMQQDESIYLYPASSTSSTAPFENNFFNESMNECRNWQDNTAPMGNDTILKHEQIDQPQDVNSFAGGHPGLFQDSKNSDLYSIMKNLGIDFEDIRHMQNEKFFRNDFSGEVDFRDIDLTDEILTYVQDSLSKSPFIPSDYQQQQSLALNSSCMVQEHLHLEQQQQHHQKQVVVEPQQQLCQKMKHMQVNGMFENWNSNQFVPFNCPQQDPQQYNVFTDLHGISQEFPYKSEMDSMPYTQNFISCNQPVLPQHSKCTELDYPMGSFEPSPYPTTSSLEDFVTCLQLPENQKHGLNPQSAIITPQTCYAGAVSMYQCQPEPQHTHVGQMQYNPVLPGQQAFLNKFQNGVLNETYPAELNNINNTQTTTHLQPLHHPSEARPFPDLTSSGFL
# Summary of the method: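 Values derive from bidirectional fitting against DMSO negative control. Underlying signal: cis-element reporter mRNA in transiently transfected HepG2, harvested 24 h post-dose and measured by RT-PCR plus capillary electrophoresis.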
# [20] = ATG_Ets_CIS: Attagene CIS-FACTORIAL HepG2 Assay for human Erythroblast Transformation Specific (ETS) (AID 2282941); details: HepG2 ETS cis-reporter transcription, actives raise or lower the signal
# Summary of the method: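 HepG2 cells transfected with multiple cis-regulated reporter units measuring endogenous ETS-driven transcription, 24 h after dosing. Reporter mRNA quantified by RT-PCR with capillary electrophoresis; bidirectional fit relative to DMSO.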
structure (smiles),measurement,setting,value
CCCCCCCC/C=C\CCCCCCCC(=O)OC[C@@H](O)[C@H]1OC[C@H](O)[C@H]1O,outcome,[1],inactive
same,outcome,[2],inactive
same,outcome,[3],inactive
same,outcome,[4],inactive
same,outcome,[5],inactive
same,outcome,[6],inactive
same,outcome,[7],inactive
same,outcome,[8],inactive
same,outcome,[9],inactive
same,outcome,[10],inactive
same,outcome,[11],inactive
same,outcome,[12],inactive
same,outcome,[13],inactive
same,outcome,[14],inactive
same,outcome,[15],inactive
same,outcome,[16],inactive
same,outcome,[17],inactive
same,outcome,[18],inactive
c1ccc(C(O[C@@H]2CCCN(CCc3ccc4c(c3)OCO4)C2)c2ccccc2)cc1,outcome,[1],inactive
same,outcome,[3],inactive
same,AC50,[4],50.8 µM (active)
same,AC50,[5],47.4 µM (active)
same,AC50,[19],18.1 µM (active)
same,AC50,[6],52.1 µM (active)
same,outcome,[7],inactive
same,AC50,[8],33 µM (active)
same,outcome,[10],inactive
same,outcome,[11],inactive
same,outcome,[12],inactive
same,outcome,[14],inactive
same,AC50,[15],13.8 µM (active)
same,outcome,[20],inactive
same,outcome,[16],inactive
same,outcome,[17],inactive
same,outcome,[18],inactive
OC[C@H]1O[C@@H]2O[C@H]3[C@H](O)[C@@H](O)[C@@H](O[C@H]4[C@H](O)[C@@H](O)[C@@H](O[C@H]5[C@H](O)[C@@H](O)[C@@H](O[C@H]6[C@H](O)[C@@H](O)[C@@H](O[C@H]7[C@H](O)[C@@H](O)[C@@H](O[C@H]1[C@H](O)[C@H]2O)O[C@@H]7CO)O[C@@H]6CO)O[C@@H]5CO)O[C@@H]4CO)O[C@@H]3CO,outcome,[1],inactive
same,outcome,[3],inactive
same,outcome,[4],inactive
same,outcome,[5],inactive
same,AC50,[19],33.5 µM (active)
same,outcome,[6],inactive
same,outcome,[7],inactive
same,outcome,[8],inactive
same,outcome,[9],inactive
same,outcome,[10],inactive
same,outcome,[11],inactive
same,outcome,[12],inactive
same,outcome,[14],inactive
same,outcome,[15],inactive
same,outcome,[20],inactive
same,outcome,[16],inactive
same,outcome,[17],inactive
same,outcome,[18],inactive
CCCCCCOC(=O)CC(CC(=O)OCCCCCC)(OC(=O)CCC)C(=O)OCCCCCC,outcome,[1],inactive
same,outcome,[3],inactive
same,outcome,[4],inactive
same,outcome,[5],inactive
same,outcome,[19],inactive
same,outcome,[6],inactive
same,outcome,[7],inactive
same,outcome,[8],inactive
same,outcome,[9],inactive
same,outcome,[10],inactive
same,outcome,[11],inactive
same,outcome,[12],inactive
same,outcome,[14],inactive
same,outcome,[15],inactive
same,outcome,[20],inactive
same,outcome,[16],inactive
same,outcome,[17],inactive
same,outcome,[18],inactive
